PubChem BioAssay (NCATS)
Results filed as inconclusive are left out. The source made the active and inactive calls. Calls follow the shape of the dose curve; as a rule, active = well fitted cell-killing curve with a large enough effect; inconclusive = small, poorly fitted or top-dose-only effect, or effect the other way; inactive = no such curve, though single readings can be large or run the other way.

Experiment: Quantitative High-Throughput drug screen in 47 multiple myeloma cell lines against the NCATS MIPE library collection: FR4_PLB cell viability assay (AID 1918924; also: nearly all actives have a fitted effect of over 35% in size)
Settings: FR4_PLB myeloma cells viability, CellTiter-Glo ATP, 48 h; series mostly up to 45.8 µM; viability (% of DMSO control): at the top concentration
Text: PI: Beverly A. Mock Ph.D.
Laboratory of Cancer Biology and Genetics,
Center for Cancer Research, National Cancer Institute,
National Institute of Health, Bethesda, Maryland
Drug resistance and disease progression are common in multiple myeloma (MM) patients, underscoring the need for new therapeutic combinations. […] We hypothesized that effective combinations would reduce MYC expression and enhance p16 activity. […] These preclinical data identify potentially useful drug combinations for evaluation in drug-resistant MM and reveal potential mechanisms of combined drug sensitivity.
Described herein is the primary MIPE qHTS used to cherrypick compounds. Validated compounds were then further tested for potential synergistic activiy.
[1] Peat TJ, Gaikwad SM, Dubois W, Gyabaah-Kessie N, Zhang S, Gorjifard S, Phyo Z, Andres M, Hughitt VK, Simpson RM, Miller MA, Girvin AT, Taylor A, Williams D, D'Antonio N, Zhang Y, Rajagopalan A, Flietner E, Wilson K, Zhang X, Shinn P, Klumpp-Thomas C, McKnight C, Itkin Z, Chen L, Kazandijian D, Zhang J, Michalowski AM, Simmons JK, Keats J, Thomas CJ, Mock BA. Drug combinations identified by high-throughput screening promote cell cycle transition and upregulate Smad pathways in myeloma. Cancer Lett. 2023 Aug 1;568:216284. doi: 10.1016/j.canlet.2023.216284. Epub 2023 Jun 24. PMID: 37356470; PMCID: PMC10408729.
SEQUENCE No. (e.g., 1, 2, 3, etc.); […] (e.g., Cells, Incubation, Reagent, etc.); VALUE and DESCRIPTION.
1; Cells; 5 uL; white, solid bottom 1536-well Greiner assay plate.
2; Compounds; 23 nL; Kalypsis pin tool (Wako USA) equipped with a 1536-well pin head to transfer to the assay plates.
3; Incubation; 48 hours; 37C incubation.
4; Reagent;5uL; CellTiter Glo (Promega).
5; Detector; 425V; Luminescence; Viewlux PerkinElmer.
NOTES (numbers refer to Sequence numbers above)
1. The cell-based screening methods employed in this study were like those previously published. Briefly, the corresponding myeloma cell lines were screened in 1,536-well plates with 500 cells, 5-uL per well for inhibition of cell viability (assessed by measuring ATP levels with CellTiterGlo).
2. NCATS MIPE 4.0 library of approved and investigational drugs were added using the Kalypsis pin tool. Wells treated with DMSO only for 100% viability and media only wells for 0% viability were used as controls.
3. The assay plates were covered and incubated for 48 hours in a 37C, 5% CO2 incubator with controlled humidity.
4. After 48 hours, CellTilter-GloTM luminescent substrate mix (Promega) reagent was added to the assay plate and plates we incubated for 5 min at room temperature.
5. Signal was measured as median relative luminescence units on a ViewLux (PerkinElmer) multiplate reader.
[1] Heske CM, Davis MI, Baumgart JT, Wilson K, Gormally MV, Chen L, Zhang X, Ceribelli M, Duveau DY, Guha R, Ferrer M, Arnaldez FI, Ji J, Tran HL, Zhang Y, Mendoza A, Helman LJ, Thomas CJ. Matrix Screen Identifies Synergistic Combination of PARP Inhibitors and Nicotinamide Phosphoribosyltransferase (NAMPT) Inhibitors in Ewing Sarcoma. Clin Cancer Res. 2017 Dec 1;23(23):7301-7311. doi: 10.1158/1078-0432.CCR-17-1121. Epub 2017 Sep 12. PMID: 28899971; PMCID: PMC6636827.
Potency is read from the fitted curve at half-maximal effect.

| Structure (SMILES) | Potency | viability (% of DMSO control) |
| --- | --- | --- |
| CCN1CCN(C(=O)Cc2ccc(Nc3ncc(F)c(Nc4ccc(C(=O)Nc5ccccc5Cl)cc4)n3)cc2)CC1 | 3.72 µM (active) | – |
| O=C1C=CC[C@@H]2[C@H]3CCCN4CCC[C@@H](CN12)[C@@H]34 | 11.8 µM (active) | – |
| c1ccc2c(CN3CCNCC3)cccc2c1 | – | 104% (inactive) |
| C[C@@H]1O[C@@H](O[C@@H]2C=C3CC[C@@H]4[C@@H](CC[C@]5(C)[C@H](c6ccc(=O)oc6)CC[C@@]45O)[C@@]3(C)CC2)[C@H](O)[C@H](O)[C@H]1O | 0.0083 µM (active) | – |
| CC1=C(O)C(=O)C=C2C1=CC=C1[C@@]2(C)CC[C@@]2(C)[C@@H]3C[C@](C)(C(=O)O)CC[C@]3(C)CC[C@]12C | 0.743 µM (active) | – |
| COc1cccc2c1[C@]13CCN(CC4CC4)[C@H](C2)[C@]1(OC)CCC(=O)C3 | – | 116% (inactive) |
| C[C@@]12OC(=O)[C@]1([C@@H](O)[C@@H]1C=CCCC1)NC(=O)[C@H]2CCCl | 0.0053 µM (active) | – |
| CC(C)(C)[C@]1(O)C[C@@H]2OC(=O)C[C@@]23C(=O)O[C@@H]2OC(=O)[C@H](O)C213 (stereo not given in full) | – | 112% (inactive) |
| CCCN1CCO[C@@H]2c3cc(O)ccc3OC[C@@H]21 | – | 128% (inactive) |
| CN(C)[C@@H]1C(=O)C(C(N)=O)=C(O)[C@@]2(O)C(=O)C3=C(O)c4c(O)cccc4[C@@](C)(O)[C@H]3[C@H](O)[C@@H]12 | – | 103% (inactive) |
| C[C@]12CC[C@H]3[C@@H](CCC4=CC(=O)CC[C@@]43C)[C@H]1CC[C@H]2O | – | 108% (inactive) |
| O=c1[nH]c2ccc(Cl)cc2c(N[C@@H]2CN3CCC2CC3)c1-c1nc2ccccc2[nH]1 | 0.0743 µM (active) | – |
| COC1=CC(C)=C[C@@H](C)[C@@H](O)[C@@H](C)CC(C)=CC=C[C@H](OC)[C@H]([C@@H](C)[C@@H](O)[C@H](C)[C@@]2(O)C[C@@H](O)[C@H](C)[C@@H](C(C)C)O2)OC1=O | 0.0042 µM (active) | – |
| COc1ccc(N(C(=O)Oc2c(C)cccc2C)c2ccnc(Nc3ccc(N4CCN(C)CC4)cc3)n2)c(OC)c1 | 2.64 µM (active) | – |
| CC(N[C@H]1C[C@H]1c1ccccc1)c1ccc2c(c1)OCCO2 (stereo not given in full) | – | 104% (inactive) |
| NC1=NC(=O)N2CC12 (stereo not given) | – | 135% (inactive) |
| CC=C(C)C(=O)N[C@@H](c1ccccc1)[C@@H](O)C(=O)O[C@H]1C[C@@]2(O)[C@@H](OC(=O)c3ccccc3)[C@@H]3[C@]4(OC(C)=O)CO[C@@H]4C[C@H](O)[C@@]3(C)C(=O)[C@H](OC(C)=O)C(=C1C)C2(C)C | – | 45.2% (inactive) |
| CN1[C@H]2CC(O)C[C@H]1[C@H]1O[C@H]12 (stereo not given in full) | 26.4 µM (active) | – |
| Cc1c(C(=O)c2cccc3ccccc23)c2cccc3c2n1[C@H](CN1CCOCC1)CO3 | 23.5 µM (active) | – |
| C[C@H]([C@H](O)CCC(C)(C)O)[C@H]1CC[C@@]2(O)C3=CC(=O)[C@@H]4C[C@@H](O)[C@@H](O)C[C@]4(C)[C@@H]3CC[C@]12C | – | 117% (inactive) |

| Structure (SMILES) | Potency | viability (% of DMSO control) |
| --- | --- | --- |
| CC(=CCCC1=CCC(C2=CC(=O)OC2O)OC1O)CCC1=C(C)CCCC1(C)C (stereo not given) | – | 118% (inactive) |
| CC(=Cc1csc(C)n1)[C@@H]1C[C@H]2O[C@]2(C)CCC[C@H](C)[C@@H](O)[C@@H](C)C(=O)C(C)(C)[C@@H](O)CC(=O)O1 | – | 38.6% (inactive) |
| C[C@]12CC[C@H]3[C@@H](CCC4=CC(=O)CC[C@@]43C)[C@H]1CC[C@H]2OC(=O)CCC1CCCC1 | – | 91.2% (inactive) |
| CC(C)(O)C=CC(=O)[C@](C)(O)[C@H]1[C@H](O)C[C@]2(C)[C@@H]3CC=C4[C@@H](C=C(O)C(=O)C4(C)C)[C@]3(C)C(=O)C[C@@]12C | 0.0469 µM (active) | – |
| CCCC[N+]1(C)[C@H]2CC(OC(=O)[C@H](CO)c3ccccc3)C[C@H]1[C@H]1O[C@H]12 (stereo not given in full) | – | 113% (inactive) |
| CCC(=O)OC1CCC2C3CCC4=CC(=O)CC[C@@]4(C)C3CC[C@]12C (stereo not given in full) | – | 111% (inactive) |
| CCOC(=O)c1c(C(C#N)=CN)c2ccc(Cl)c(Cl)c2n1C | – | 112% (inactive) |
| COc1cc([C@@H]2c3cc4c(cc3[C@@H](O)C3COC(=O)C32)OCO4)cc(OC)c1O (stereo not given in full) | 0.0066 µM (active) | – |
| O=c1[nH]c2ccccc2n1C1CCN(Cc2ccc(-c3[nH]c4cc5ncnc5cc4nc3-c3ccccc3)cc2)CC1 | 23.5 µM (active) | – |
| Cc1[nH]nc2ccc(-c3cncc(OC[C@@H](N)Cc4c[nH]c5ccccc45)c3)cc12 | 0.833 µM (active) | – |
| CC(C)(O)C(=O)Nc1ccc([N+](=O)[O-])c(C(F)(F)F)c1 | – | 92.5% (inactive) |
| COCC1(CO)C(=O)C2CCN1CC2 (stereo not given) | 16.6 µM (active) | – |
| CC(C)N(CCNC(=O)CN1CCCC1=O)C(C)C | – | 127% (inactive) |
| CN1CCN(c2ccc([N+](=O)[O-])c3no[n+]([O-])c23)CC1 | 20.9 µM (active) | – |
| CC(=Cc1csc(C)n1)[C@@H]1C[C@H]2O[C@@H]2CCC[C@H](C)[C@@H](O)[C@@H](C)C(=O)C(C)(C)[C@@H](O)CC(=O)O1 | – | 35.2% (inactive) |
| CC(=O)OCC1=C(C(=O)O)N2C(=O)[C@@H](N)[C@@H]2SC1 | – | 117% (inactive) |
| C[C@](O)(COc1ccc(C#N)cc1)C(=O)Nc1ccc(C#N)c(C(F)(F)F)c1 | – | 84.7% (inactive) |
| C[C@]12CC[C@H](O)CC1=CC[C@H]1[C@H]3CCC(=O)[C@@]3(C)CC[C@@H]12 | – | 102% (inactive) |
| C[C@]12CCC(=O)C(O)=C1CC[C@@H]1[C@H]3CCC(=O)[C@@]3(C)CC[C@@H]12 | – | 103% (inactive) |
| O=[N+]([O-])c1ncc[nH]1 | – | 105% (inactive) |
